Results: PubChem BioAssay AID729 (The Scripps Research Institute Molecular Screening Center, 2007)
Among all 97,000 compounds or so, about 450 (0.46%) were called active. Shown is part of a subset that was picked to be rich in actives. Values without a mark were called inactive. Cut-off read from the data, not from the text of the source: active = activation above about 16%; inactive = the rest.

What follows are compounds tested against Sphingosine 1-phosphate receptor 2 (Homo sapiens) (UniProt O95136) (assay: activation of human S1P2 receptor – cell-based, primary screen (AID 729;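 note: 0% = vehicle low control and 100% = maximal reference agonist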)). Details: S1P2-expressing cell line, agonist reporter read-out; at 4.5 µM; active compounds read high.
Sphingosine 1-phosphate receptor 2 (Homo sapiens), sequence (O95136 whole entry, looked up): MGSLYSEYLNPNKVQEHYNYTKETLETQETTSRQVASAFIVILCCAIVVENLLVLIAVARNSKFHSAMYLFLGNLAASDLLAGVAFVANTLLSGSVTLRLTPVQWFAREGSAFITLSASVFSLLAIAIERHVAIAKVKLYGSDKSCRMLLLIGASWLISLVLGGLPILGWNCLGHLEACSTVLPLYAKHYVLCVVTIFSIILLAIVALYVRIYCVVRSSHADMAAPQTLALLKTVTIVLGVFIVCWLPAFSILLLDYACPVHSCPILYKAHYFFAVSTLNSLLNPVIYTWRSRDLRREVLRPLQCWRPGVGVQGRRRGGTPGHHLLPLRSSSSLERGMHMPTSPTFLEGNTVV
`CCOc1nc(NCCN2CCOCC2)nc(Nc2ccc(C)cc2)n1` showed an activation of -6.53%. `CCCCSc1[nH]c(=O)c(C(=O)OCC)cc1C#N` gave an activation of -3.23%. Work on `CN(C)c1ccnc2sc3c(=O)n(-c4ccc(Cl)cc4)cnc3c12` yielded an activation of -3.21%. Compound `CC(C)c1nc(N2CCOCC2)c(C#N)c2c1COC(C)(C)C2` has an activation of -3.4%. With `CN(C)c1ccc(/C=C2\NC(=S)N(Cc3ccccc3)C2=O)cc1` the activation was -4.43%. Compound `COc1ccc2c(c1OC)C(=O)c1ccccc1C2=O` has an activation of -4.98%. Compound `NC1=NC(=O)C2(COC(c3ccccc3Cl)OC2)S1` (stereo not drawn) has an activation of -5.49%. With `O=C(O)[C@@H]1CCCN1c1ncnc2sc3c(c12)CCC3` the activation was -0.47%. With `CC(C)(C)c1ccc(OC2=CS(=O)(=O)c3ccccc32)cc1` the activation was -6.02%. `N#Cc1ccc(-c2ccc(Cl)cc2)nc1Oc1ccc(F)cc1` showed an activation of -3.88%. In the case of `Cn1c(=O)n(C)c2cc(/C=N/NC(=O)c3cccc(Br)c3)ccc21`, the activation is reported as -7.52%. `c1ccc2c(-c3nn4nnnc4c4ccccc34)cccc2c1` showed an activation of -3.13%. `CCOc1ccc(NC(=O)CN(C)CC(=O)Nc2cccc(Cl)c2C)cc1OCC` showed an activation of -8.46%. In the case of `COc1ccc(SCc2noc(C(=O)NCC3CCCO3)c2C(=O)O)cc1` (stereo not drawn), the activation is reported as -7.32%. `CCC(C)NC(=O)c1c(N)n(/N=C/c2cccs2)c2nc3ccccc3nc12` (stereo not drawn) gave an activation of 11.4%. In the case of `COC(=O)C1=CN(C)C=C(C(=O)OC)C1c1ccc(Cl)cc1Cl`, the activation is reported as 32.1% (active). Work on `Oc1ccccc1CNc1ncc(Br)cc1Br` yielded an activation of -9.29%. Compound `CC(C)C(=O)Nc1ccc2c(c1)oc1ccccc12` has an activation of 0.25%. In the case of `Cc1ccc(-c2nnc(C)c(N3CC(C)OC(C)C3)n2)cc1` (stereo not drawn), the activation is reported as -6.7%. In the case of `COc1cc(C2C(C(=O)OCCC#N)=C(C)NC3=C2S(=O)(=O)c2ccccc23)cc(OC)c1OC` (stereo not drawn), the activation is reported as 26.2% (active). Compound `Cc1c(NC(=O)c2cc(-c3ccc(Cl)s3)nc3ccccc23)c(=O)n(-c2ccccc2)n1C` has an activation of -14.2%. Work on `CCCc1nc2sc3c(c2c(=O)n1NC(=O)CCCl)CCCC3` yielded an activation of -7.02%. With `Cc1sc2nc(SCC(N)=O)n(C)c(=O)c2c1C` the activation was -6.32%. In the case of `CCC(C)n1c(-c2cc(OC)c(OC)c(OC)c2)nc2nc3ccccc3nc21` (stereo not drawn), the activation is reported as 16.8% (active). `COc1ccc(-c2nnc(SCc3cccnc3)o2)cc1` showed an activation of -3.86%. In the case of `Cc1ccc(C(=O)N2CCCC2)c(F)c1F`, the activation is reported as -3.27%. With `Cc1nc(Cl)c2oc3ccccc3c2n1` the activation was 1.01%. `CSc1nc(N)c(C#N)c(-c2ccccc2Cl)c1C#N` gave an activation of -7.07%. With `N#Cc1c(C(F)(F)F)cc(-c2ccccc2)nc1SCC(=O)N1CCOCC1` the activation was -6.15%. With `COC(=O)C1=C(C)N(C)C(C)=C(C(=O)OC)C1c1cccc(Br)c1` the activation was -1.98%. `O=C(Cc1ccc2c(c1)CCCC2)Nc1ccccc1Cl` was tested, and the activation was -3.38%. `CCc1nc(C)ccc1OCC(=O)N(CC)CC` showed an activation of -0.52%. `CCCNC(=O)c1c(N)n(-c2ccc(S(N)(=O)=O)cc2)c2nc3ccccc3nc12` was tested, and the activation was 25.6% (active). With `CC(C)C(=O)Nc1nnc(Sc2ccc(N(C)C)cc2)s1` the activation was -5.86%. With `Nc1nc(Br)c2ccccc2c1-c1ccc(F)cc1` the activation was 4.89%. In the case of `O=C(Cc1ccccc1)N/N=C/c1ccc(Cl)cc1Cl`, the activation is reported as 2.34%. `Nc1c(C(=O)NCc2ccccc2)sc2nc3c(cc12)C(=O)CCC3` gave an activation of -2.41%. For `Cc1ccc(-c2nc(C)sc2CC(=O)O)cc1`, the activation was -2.07%. `Cc1ccccc1-c1nnc(SCC(=O)NCc2ccc3c(c2)OCO3)n1C` showed an activation of -6.95%. For `COc1ccccc1Nc1ncnc2c1oc1ccccc12`, the activation was -9.1%. `Cc1c(CCO)c(=O)[nH]n1C(=O)c1c(F)cccc1F` showed an activation of -3.16%. `CC(=O)C1=C(C)NC(C)=C(C(C)=O)C1c1cn(-c2ccccc2)nc1-c1cccs1` was tested, and the activation was -8.95%. Work on `Cc1ccc(S(=O)(=O)/N=C(/Nc2ccccn2)c2ccc(Cl)cc2)cc1` yielded an activation of -4.9%. `C=C(C)Cn1c(N2CCN(CC)CC2)nc2c1c(=O)[nH]c(=O)n2C` showed an activation of -3.08%. For `CS(=O)(=O)Nc1ccc(C(=O)N2CCCC2)cc1`, the activation was -1.67%. For `CN(C)S(=O)(=O)c1ccc(N2CCCC2)c(C(=O)NCc2ccccc2)c1`, the activation was -3.61%. For `Cc1nc2ccccc2cc1O`, the activation was -0.52%. Compound `O=C(O)c1ccccc1-c1ccccc1C(=O)Nc1cccc2ccccc12` has an activation of -6.33%. For `Cc1nc(C)c(C(=O)N(c2ccc(C)c(C)c2)C(C(=O)NCc2ccco2)c2ccccc2)s1` (stereo not drawn), the activation was -5.57%. Work on `Cc1cc(C)n(-c2nc(O)cc(=O)[nH]2)n1` yielded an activation of -4.33%. For `CC1(C)Cc2c(C#N)c(SCc3nc4ccccc4[nH]3)nc(N3CCOCC3)c2CO1`, the activation was 31% (active). With `CN1C(=O)C(CC(N)=O)N(NC(=O)c2ccc(Cl)cc2)C1=S` (stereo not drawn) the activation was -7.47%. `Cc1cc(C)c2nc(NC(=O)c3ccc4c(c3)OCO4)sc2c1` was tested, and the activation was -8.01%. Work on `CCc1ccc2c(c1)C1(NN=C(c3ccccc3)S1)C(=O)N2` (stereo not drawn) yielded an activation of -1.92%. `O=C(c1cc2c(s1)CCC2)N1CCN(c2ccccc2)CC1` gave an activation of -4.17%. `O=C1CSC(c2cccc(F)c2)N1c1ccc(O)cc1` (stereo not drawn) showed an activation of -7.24%. With `O=C(NCc1ccc(Cl)cc1)c1cc(=O)nc2sc(-c3ccccc3)nn12` the activation was -3.55%. For `FC(F)(F)c1cccc(-c2cc3ccccc3nc2N2CCCC2)c1`, the activation was -10.1%. Work on `N/C(=N\OC(=O)CCC1CCCCC1)c1ccccn1` yielded an activation of -3.14%. `COC(=O)c1cc2nc(-c3ccccc3)cc(C(F)(F)F)n2n1` was tested, and the activation was -1.4%. With `CC(C)C(NS(=O)(=O)c1cccs1)C(=O)Nc1nc(C(C)(C)C)cs1` (stereo not drawn) the activation was -5.87%. Compound `Cc1cc(C)c(S(=O)(=O)NCC2CCC(C(=O)NCc3ccc4c(c3)OCO4)CC2)c(C)c1` (stereo not drawn) has an activation of -5.15%. Work on `CN(C)CCNC(=O)Nc1cccc(Cl)c1Cl` yielded an activation of -3.84%.
